Data reported in PubChem BioAssay AID1159580 (chemical genetic matrix, 2015).
Among all 5,500 compounds or so, about 2,000 (36%) were called active. Not shown: some 18% with an inconclusive outcome. Rule as the data show it: active = normalized growth mostly below about 0.91 (no sharp cut-off); inconclusive = no clear call, values can overlap the other calls; inactive = mostly above about 0.92. This is one part of the list.

Assay: chemical genetic growth profiling, strain panel (AID 1159580);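 also: tested at 20 µM; growth read once vehicle control cultures reached saturation at 30 °C; 1 = growth at the plate median or of vehicle wells; lower values mean less growth of the strain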
Conditions: growth OD

Measured: normalized growth

CC(C)CC1NC(=O)CNC1=O (stereo not given)
inactive: S. cerevisiae deletion strains, locus YBR021W, strain FUR4, stronger effect = lower value 1.03 | S. cerevisiae deletion strains, locus YBR229C, strain ROT2, stronger effect = lower value 0.953 | S. cerevisiae deletion strains, locus YCL029C, strain bik1, stronger effect = lower value 0.965 | S. cerevisiae deletion strains, locus YDL035C, strain GPR1, stronger effect = lower value 0.992 | S. cerevisiae deletion strains, locus YDL074C, strain BRE1, stronger effect = lower value 1.04 | S. cerevisiae deletion strains, locus YDL101C, strain DUN1, stronger effect = lower value 0.974 | S. cerevisiae deletion strains, locus YDL185W, strain tfp1, stronger effect = lower value 0.963 | S. cerevisiae deletion strains, locus YDL192W, strain arf1, stronger effect = lower value 0.992 | S. cerevisiae deletion strains, locus YDR101C, strain arx1, stronger effect = lower value 1.01 | S. cerevisiae deletion strains, locus YDR150W, strain NUM1, stronger effect = lower value 0.984 | S. cerevisiae deletion strains, locus YDR162C, strain NBP2, stronger effect = lower value 0.937 | S. cerevisiae deletion strains, locus YDR318W, strain mcm21, stronger effect = lower value 0.98 | S. cerevisiae deletion strains, locus YDR388W, stronger effect = lower value 0.989 | S. cerevisiae deletion strains, locus YDR502C, strain sam2, stronger effect = lower value 0.987 | S. cerevisiae deletion strains, locus YEL061C, strain CIN8, stronger effect = lower value 0.989 | S. cerevisiae deletion strains, locus YER110C, stronger effect = lower value 0.976 | S. cerevisiae deletion strains, locus YER155C, strain BEM2, stronger effect = lower value 1.01 | S. cerevisiae deletion strains, locus YER167W, strain BCK2, stronger effect = lower value 1 | S. cerevisiae deletion strains, locus YGL078C, strain dbp3, stronger effect = lower value 0.978 | S. cerevisiae deletion strains, locus YGL086W, strain mad1, stronger effect = lower value 1.03 | S. cerevisiae deletion strains, locus YGL248W, strain PDE1, stronger effect = lower value 0.981 | S. cerevisiae deletion strains, locus YGR078C, strain PAC10, stronger effect = lower value 0.969 | S. cerevisiae deletion strains, locus YGR135W, strain pre9, stronger effect = lower value 0.966 | S. cerevisiae deletion strains, locus YGR252W, strain gcn5, stronger effect = lower value 0.958 | S. cerevisiae deletion strains, locus YHR030C, strain SLT2, stronger effect = lower value 1 | S. cerevisiae deletion strains, locus YHR079C, strain IRE1 (second series), stronger effect = lower value 1.01 | S. cerevisiae deletion strains, locus YHR094C, strain hxt1, stronger effect = lower value 0.972 | S. cerevisiae deletion strains, locus YHR129C, strain ARP1, stronger effect = lower value 0.997 | S. cerevisiae deletion strains, locus YHR200W, strain rpn10, stronger effect = lower value 0.971 | S. cerevisiae deletion strains, locus YIL066C, strain RNR3, stronger effect = lower value 0.981 | S. cerevisiae deletion strains, locus YIL073C, strain SPO22, stronger effect = lower value 0.986 | S. cerevisiae deletion strains, locus YIL125W, strain kgd1, stronger effect = lower value 0.987 | S. cerevisiae deletion strains, locus YIR030C, strain dcg1, stronger effect = lower value 0.995 | S. cerevisiae deletion strains, locus YJL095W, strain BCK1, stronger effect = lower value 0.964 | S. cerevisiae deletion strains, locus YJL134W, strain LCB3, stronger effect = lower value 0.992 | S. cerevisiae deletion strains, locus YJL168C, strain set2, stronger effect = lower value 0.991 | S. cerevisiae deletion strains, locus YJL187C, strain SWE1 (second series), stronger effect = lower value 0.969 | S. cerevisiae deletion strains, locus YJR043C, strain POL32, stronger effect = lower value 0.977 | S. cerevisiae deletion strains, locus YJR075W, strain HOC1, stronger effect = lower value 0.993 | S. cerevisiae deletion strains, locus YKL009W, strain mrt4, stronger effect = lower value 1.02 | S. cerevisiae deletion strains, locus YKL068W, stronger effect = lower value 0.985 | S. cerevisiae deletion strains, locus YKL085W, strain MDH1 (second series), stronger effect = lower value 1.02 | S. cerevisiae deletion strains, locus YKL085W, strain MDH1, stronger effect = lower value 1.02 | S. cerevisiae deletion strains, locus YKL190W, strain CNB1, stronger effect = lower value 0.981 | S. cerevisiae deletion strains, locus YKR001C, strain vps1, stronger effect = lower value 1.01 | S. cerevisiae deletion strains, locus YLR039C, strain RIC1, stronger effect = lower value 0.964 | S. cerevisiae deletion strains, locus YLR058C, strain SHM2, stronger effect = lower value 0.979 | S. cerevisiae deletion strains, locus YLR102C, strain apc9, stronger effect = lower value 0.993 | S. cerevisiae deletion strains, locus YLR262C, strain YPT6, stronger effect = lower value 0.938 | S. cerevisiae deletion strains, locus YLR268W, strain sec22, stronger effect = lower value 1.01 | S. cerevisiae deletion strains, locus YLR330W, strain CHS5, stronger effect = lower value 1 | S. cerevisiae deletion strains, locus YLR342W, strain FKS1 (second series), stronger effect = lower value 1.05 | S. cerevisiae deletion strains, locus YLR371W, strain rom2, stronger effect = lower value 0.98 | S. cerevisiae deletion strains, locus YLR418C, strain cdc73, stronger effect = lower value 0.974 | S. cerevisiae deletion strains, locus YML016C, strain PPZ1, stronger effect = lower value 0.99 | S. cerevisiae deletion strains, locus YML032C, strain rad52, stronger effect = lower value 0.959 | S. cerevisiae deletion strains, locus YML124C, strain tub3, stronger effect = lower value 0.982 | S. cerevisiae deletion strains, locus YMR078C, strain ctf18, stronger effect = lower value 0.964 | S. cerevisiae deletion strains, locus YMR223W, strain ubp8, stronger effect = lower value 0.988 | S. cerevisiae deletion strains, locus YMR307W, strain GAS1, stronger effect = lower value 1.02 | S. cerevisiae deletion strains, locus YNL067W, strain RPL9B, stronger effect = lower value 0.971 | S. cerevisiae deletion strains, locus YNL128W, strain TEP1, stronger effect = lower value 0.969 | S. cerevisiae deletion strains, locus YNL153C, strain GIM3, stronger effect = lower value 0.951 | S. cerevisiae deletion strains, locus YNL233W, strain BNI4, stronger effect = lower value 0.997 | S. cerevisiae deletion strains, locus YNL250W, strain rad50, stronger effect = lower value 0.988 | S. cerevisiae deletion strains, locus YNL271C, strain bni1, stronger effect = lower value 0.983 | S. cerevisiae deletion strains, locus YNL298W, strain CLA4, stronger effect = lower value 0.973 | S. cerevisiae deletion strains, locus YNL307C, strain MCK1, stronger effect = lower value 0.984 | S. cerevisiae deletion strains, locus YNR052C, strain pop2, stronger effect = lower value 0.981 | S. cerevisiae deletion strains, locus YOL012C, strain htz1 0.849 | S. cerevisiae deletion strains, locus YOL147C, strain pex11, stronger effect = lower value 0.99 | S. cerevisiae deletion strains, locus YOR061W, strain CKA2, stronger effect = lower value 0.968 | S. cerevisiae deletion strains, locus YOR069W, strain VPS5, stronger effect = lower value 0.996 | S. cerevisiae deletion strains, locus YOR136W, strain idh2, stronger effect = lower value 1.01 | S. cerevisiae deletion strains, locus YOR144C, strain elg1, stronger effect = lower value 0.978 | S. cerevisiae deletion strains, locus YOR184W, strain ser1, stronger effect = lower value 0.974 | S. cerevisiae deletion strains, locus YOR316C, strain cot1, stronger effect = lower value 0.976 | S. cerevisiae deletion strains, locus YPL055C, strain LGE1, stronger effect = lower value 1.01 | S. cerevisiae deletion strains, locus YPL241C, strain CIN2, stronger effect = lower value 0.992 | S. cerevisiae deletion strains, locus YPR119W, strain clb2, stronger effect = lower value 0.985 | S. cerevisiae deletion strains, locus YPR141C, strain kar3, stronger effect = lower value 0.984 | S. cerevisiae deletion strains, locus YPR163C, strain tif3, stronger effect = lower value 0.974 | S. cerevisiae deletion strains, locus YPR167C, strain met16, stronger effect = lower value 1 | S. cerevisiae deletion strains, strain wtn01, stronger effect = lower value 1.02 | S. cerevisiae strains, strain wild type, stronger effect = lower value 0.985
